Most compounds without a hit are left out; they make up all but 11% or so of the library.
PNC assembly inh: High Content Assay for Compounds that inhibit the Assembly of the Perinucleolar Compartment. PC3M PTB-GFP, PNC prevalence imaging, 16 h; active compounds read low. 3.1% of 140,000 active. activity change (PNC), negative = inhibition, % at 10 µM;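 active = readout at or below -70, meaning at least 70% loss of cells showing the perinucleolar compartment, a nuclear body marking cancer cells; inconclusive = readout between -30 and a set limit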
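PC3M cells stably expressing PTB-GFP, 750–1000 cells/well, treated 16 h at 37 °C with compound (23 nl of library stock), in duplicate. After paraformaldehyde fixation and Hoechst stain, imaged at 20x; PNC prevalence scored by image analysis.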
HTT aggregate: qHTS Multiplex Assay to Identify Dual Action Probes in a Cell Model of Huntington: Aggregate Formation (GFP) | PC12 HttQ103-GFP aggregates, Acumen cytometry, 40 h | Potency, µM (highest dose often 46.1 µM), most hits filed as inhibitors | 1.1% of 220,000 active; active = well fitted curve in the direction sought with a large enough effect; inconclusive = small, poorly fitted or top-dose-only effect, or another doubt; inactive = no such curve, though single readings can be large; an effect the other way counts as inactive or inconclusive; also: nearly all actives have a fitted effect of over 60% in size
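PC12 cells with ecdysone-inducible HTT exon1 Q103-GFP, induced by 100 nM tebufenozide, given compounds in a concentration series. GFP aggregates (1–25 um, 6 SD above background) counted in lysates by laser-scanning cytometry, 488 nm excitation.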
ALDH1A1 block: qHTS Assay for Inhibitors of Aldehyde Dehydrogenase 1 (ALDH1A1); Aldehyde dehydrogenase 1A1 (Homo sapiens), P00352; 7.3% of 220,000 active; Potency, µM (highest dose often 75.3 µM), hits mostly inhibitors; Purified ALDH1A1, NADH fluorescence, propionaldehyde substrate
Target sequence (P00352 whole entry, looked up): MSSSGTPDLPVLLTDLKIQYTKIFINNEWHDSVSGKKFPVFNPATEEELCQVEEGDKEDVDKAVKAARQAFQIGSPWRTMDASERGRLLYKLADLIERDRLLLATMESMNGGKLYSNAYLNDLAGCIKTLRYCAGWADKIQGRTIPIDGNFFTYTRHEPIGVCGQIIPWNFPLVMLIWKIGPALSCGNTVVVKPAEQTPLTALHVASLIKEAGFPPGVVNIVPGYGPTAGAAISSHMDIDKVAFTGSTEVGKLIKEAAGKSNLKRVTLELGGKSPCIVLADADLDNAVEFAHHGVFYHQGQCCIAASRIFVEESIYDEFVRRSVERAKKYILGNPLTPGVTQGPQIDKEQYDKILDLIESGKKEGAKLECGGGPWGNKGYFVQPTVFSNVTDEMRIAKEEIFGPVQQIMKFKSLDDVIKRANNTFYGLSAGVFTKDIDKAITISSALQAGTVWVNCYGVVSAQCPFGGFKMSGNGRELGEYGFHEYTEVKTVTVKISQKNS
HPGD inh: qHTS Assay for Inhibitors of HPGD (15-Hydroxyprostaglandin Dehydrogenase); Potency, µM, actives largely listed as inhibitors; 15-hydroxyprostaglandin dehydrogenase [NAD(+)] (Homo sapiens), P15428; 4.3% of 150,000 active; purified HPGD, NADH fluorescence kinetic, PGE2 substrate; AID 894, 2007
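20 nM HPGD preincubated 15 min at room temperature with compound in 50 mM Tris-HCl pH 8, 0.01% Tween 20. Started with 1 mM NAD+ and 30 uM prostaglandin E2; NADH fluorescence (360/450 nm) read 5 times over 30-s intervals, last minus first.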
HTT cytoprotect: qHTS Multiplex Assay to Identify Dual Action Probes in a Cell Model of Huntington: Cytoprotection (ATP); 0.14% of 230,000 active; Potency, µM (highest dose often 56.4 µM), hits mostly activators; PC12 HTT-Q103 induced, cytoprotection, ATP luminescence, 40 h; AID 1471, 2008; active = well fitted curve in the direction sought with a large enough effect; inconclusive = small, poorly fitted or top-dose-only effect, or another doubt; inactive = no such curve, though single readings can be large; an effect the other way counts as inactive or inconclusive; also: nearly all actives have a fitted effect of over 45% in size
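Cells were plated at 1500 per well in phenol red-free DMEM with 5% equine and 5% calf serum. Tebufenozide (100 nM final) and compounds were added, then ATPlite reagent, and luminescence was read.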
RGS12 GoLoco inh: qHTS Assay for Inhibitors of RGS12 GoLoco Motif Activity (Red Fluorophore) | Gai1:RGS12 GoLoco peptide FP, rhodamine, 10 min | Potency, µM (series often up to 61.6 µM), hits mostly inhibitors | AID 880, 2007 | Guanine nucleotide-binding protein G(i) subunit alpha-1 (Homo sapiens), P63096 | 0.44% of 230,000 active; active = well fitted inhibition curve with a large enough effect, not every such curve was filed as active; inactive = no such curve, though single readings can be large or run the other way; also: nearly all actives have a fitted effect of over 30% in size
Of the large screens only hits and unclear results are named; the others gave an inactive call. Unless noted, calls follow the shape of the dose curve; as a rule, active = well fitted inhibition curve with a large enough effect (not every such curve was filed as active); inconclusive = small, poorly fitted or top-dose-only effect, or another doubt; inactive = no such curve, though single readings can be large or run the other way.

COc1ccc(C2CC(c3ccccc3)=NN2C(=S)Nc2ccccc2)cc1 (configuration not stated)	HTT aggregate inconclusive (no result: PNC assembly inh, HPGD inh, HTT cytoprotect)
COc1ccc(CCNC(=O)c2ccccc2SC)cc1	none (no result: PNC assembly inh, HPGD inh)
CC(C(=O)Nc1ccc(OCc2ccccc2)cc1)N1CCCC1 (configuration not stated)	none (no result: PNC assembly inh, HPGD inh)
N#CC1=C(SCC(=O)NC2CCCCC2)NC(=O)CC1c1ccco1 (configuration not stated)	ALDH1A1 block 11µM
O=C(N/N=C/c1cc(Cl)ccc1O)c1ccc(Br)cc1	PNC assembly inh -107, HTT aggregate inconclusive
OCCCc1nc2n(n1)C(c1cccs1)C=C(c1ccc(Br)cc1)N2 (configuration not stated)	HTT aggregate 11.2µM, ALDH1A1 block inconclusive, HPGD inh inconclusive
O=C(/C=C\Nc1cccc(F)c1)c1cccs1	none
CCCCNS(=O)(=O)c1ccc(NC(=O)c2c(-c3ccccc3Cl)noc2C)cc1	none
O=C(O)[C@H](Cc1cc(I)c(O)c(I)c1)C1CCCCC1	none (no result: PNC assembly inh, HTT aggregate)
Cc1ccccc1C(=O)NC(=S)NCc1cccnc1	none (no result: PNC assembly inh, HPGD inh)
CC(=O)N1c2c(cc(Br)cc2S(=O)(=O)N2CCN(C(=O)c3ccco3)CC2)CC1C (configuration not stated)	PNC assembly inh -100, HPGD inh 14µM
CC(NC(=O)C1CCC1)c1ccc2c(c1)OCO2 (configuration not stated)	HPGD inh 20µM
O=C(CSc1nnc2ccccn12)Nc1ccc(S(=O)(=O)N2CCOCC2)cc1	ALDH1A1 block 25µM (no result: PNC assembly inh, HPGD inh)
O=Cc1ccc2oc3nc4n(c(=O)c3c(=O)c2c1)CCCS4	ALDH1A1 block 2.5µM, HPGD inh inconclusive
Cc1ccc(C(=O)CC2(O)C(=O)N(C)c3ccccc32)o1 (configuration not stated)	PNC assembly inh inconclusive, ALDH1A1 block 25µM
Cc1ccc2nc(C3CCN(CC(=O)Nc4ccc5c(c4)OCCO5)CC3)[nH]c2c1	ALDH1A1 block 22.4µM
CCOc1ccc(NS(=O)(=O)c2ccc(C)c(C(=O)O)c2)cc1	none (no result: PNC assembly inh, HTT aggregate, HTT cytoprotect, RGS12 GoLoco inh)
Cn1c(=O)cc(SCC(=O)NCC2CCCO2)c2ccccc21 (configuration not stated)	ALDH1A1 block 13µM (no result: HPGD inh, RGS12 GoLoco inh)
Cc1ccc(NC(=O)CN2C(=O)N/C(=C/c3ccco3)C2=O)cc1	ALDH1A1 block 25.1µM
CCN(CC)c1ncnc2c1cnn2Cc1ccc(Cl)cc1	none (no result: PNC assembly inh, HPGD inh)
Cc1ccc(C)c(N2C(=O)c3ccc(C(=O)OCC(=O)c4c(N)n(C)c(=O)n(C)c4=O)cc3C2=O)c1	ALDH1A1 block 20µM
O=C1c2ccccc2NC(c2ccc(O)cc2)N1Cc1ccco1 (configuration not stated)	ALDH1A1 block inconclusive, HPGD inh inconclusive
NC(=O)C1(N2CCCCC2)CCN(C(=S)NCCc2ccccc2)CC1	none (no result: PNC assembly inh, HPGD inh)
COc1cc(C)ccc1OCCOc1cc(C)ccc1Cl	ALDH1A1 block inconclusive, HPGD inh 2.24µM
Cn1c(=O)[nH]c(=O)c2c1nc(CN1CCN(c3cccc(Cl)c3)CC1)n2CCc1ccccc1	PNC assembly inh inconclusive, ALDH1A1 block 14µM
CCN(CC)S(=O)(=O)c1ccc2c(c1)[nH]c(=S)n2CC	ALDH1A1 block 18µM (no result: PNC assembly inh, HPGD inh)
COc1ccc(/C=C2/CCCC(C(=O)C(F)(F)F)=C2O)cc1OC	none (no result: PNC assembly inh, ALDH1A1 block, HPGD inh)
CC(=O)Nc1cc(N2C(=O)CCC2=O)ccc1Cl	PNC assembly inh -82

Source: PubChem
